# In all, about 320,000 compounds went through this assay and about 9,100 (2.8%) were called active. About 3% were inconclusive and are not listed. The call rests on the fitted dose curve; in most records, active means well fitted activation curve with a large enough effect; inconclusive means small, poorly fitted or top-dose-only effect; inactive means no such curve, though single readings can be large or run the other way. The list comes from a sample in which actives are over-represented; it also holds similar structures and randomly drawn compounds. A call without a number means that no potency is given here.
# Assay: qHTS Assay for Rab9 Promoter Activators; further: nearly all actives have a fitted effect of over 60% in size
# Conditions: Huh7 Rab9 promoter-luciferase reporter, luminescence, 24 h; series mostly up to 9.22 µM
# Procedure, shortened: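 Huh7 reporter line, Rab9 promoter upstream of luciferase. Compound exposure 24 h at 37 °C in reduced-serum medium with 10% FBS. Read-out: luminescence.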
# Potency means the concentration at half of the fitted maximal effect.
SMILES,Potency,"activation, negative = inhibition"
COc1ccc(/C=N/S(=O)(=O)c2ccccc2)cc1OC,inactive,
Cc1cccc(S(=O)(=O)CC(=O)Nc2nc(-c3ccccc3)cs2)c1,inactive,
CSCCC(NC(=O)COc1ccccc1)C(=O)N(C)CC(=O)Nc1ccc(C)cc1 (stereo not given),inactive,
CC(=O)Nc1ccc(NC(=O)CCN2C(=O)C3CC=CCC3C2=O)cc1 (stereo not given),inactive,
O=S(=O)(c1ccc(SCc2ccc(Br)cc2)nc1)N1CCOCC1,inactive,
COc1ccc(C(=O)NCC2CCCCC2)cc1S(=O)(=O)N1CCCC1,inactive,
Cc1ccc(S(=O)(=O)N2CCOCC2)cc1NC(=O)COC(=O)c1cnccn1,inactive,
CCS(=O)(=O)C1=NSC2=NC(=O)/C(=C\c3cc(C)n(-c4cccc(OC)c4)c3C)C(=N)N21,inactive,
O=C(Nc1ccccc1N1CCCCC1)c1ccc2nccnc2c1,inactive,
Cc1ccc(NC(=O)CCNC(=O)c2ccc([N+](=O)[O-])cc2)cc1S(=O)(=O)N1CCOCC1,inactive,
Cc1ccc(SCCSc2ncccn2)cc1,2000 nM (active),
Cc1noc(NS(=O)(=O)c2ccc(N/C=C/C(=O)c3ccccc3)cc2)c1C,inactive,
CC(C)C(=O)Nc1c(O)c2ccccc2[nH]c1=O,inactive,
O=C(CSc1nnnn1C1CCCC1)N1CCCCC1,3160 nM (active),
N/C(=N\OC(=O)c1ccc([N+](=O)[O-])cc1)c1ccccn1,316 nM (active),
Cc1ccc(S(=O)(=O)c2nc(NCCCn3ccnc3)sc2Cl)cc1,inactive,
O=[N+]([O-])c1ccc(NC(=S)N2CCN(c3ccccn3)CC2)cc1,inactive,
CC(C)C(=O)Nc1cccc(C(=O)Nc2ccc3c(c2)OCO3)c1,1120 nM (active),
COc1ccccc1/C=C1\SC(=O)N(CCC(=O)N(C)C2CCS(=O)(=O)C2)C1=O (stereo not given),inactive,
O=C(/C=C/c1cnc2ccccc2n1)NC1CCCCCC1,3160 nM (active),
CC(=O)C[C@@H](O)CC(=O)[C@H]1OC(=O)CCCCCCc2ccccc21,inactive,
Cc1ccc(-n2cc3ccc([N+](=O)[O-])cc3n2)cc1,355 nM (active),
Cc1nc([N+](=O)[O-])cn1CC(=O)Nc1ccc(Cl)cc1,inactive,
Cc1cccc(NC(=O)c2ccc3nsnc3c2)c1C,inactive,

SMILES,Potency,"activation, negative = inhibition"
CN(C(=O)COC(=O)Cn1cnc2c1c(=O)n(C)c(=O)n2C)C1(C#N)CCCCC1,inactive,
O=[N+]([O-])c1cccc(/C=N/Nc2ncc(Br)cn2)c1,2820 nM (active),
Cc1ccc2nc(-c3ccc(SCC(=O)Nc4cc(C)on4)nc3)[nH]c2c1,3980 nM (active),
Cc1ccc(NC(=O)c2csc3c2CCCC3)cc1,1410 nM (active),
Cc1ccc(C(=O)Cn2cccn2)cc1,inactive,
CCOc1ccc(-n2c(SCC(N)=O)nnc2-c2ccco2)cc1,inactive,
Cc1ccc(F)cc1S(=O)(=O)Nc1cccc(C(=O)N2CCCC(C(N)=O)C2)c1 (stereo not given),inactive,
COc1ccc2c(C)cc(SCC(=O)NCC3CCCO3)nc2c1 (stereo not given),inactive,
O=C(Nc1cccnc1)c1cccc(S(=O)(=O)N2CCCC2)c1,inactive,
COc1ccc(/C=N/Nc2nc(-c3ccc(C)cc3)c(C#N)c(=O)[nH]2)cc1,inactive,
Nc1ncnc2c1c(I)cn2[C@@H]1C[C@H](N)[C@@H](O)[C@H]1O,,-40.3% [at 46.1 µM] (inactive)
NC(=O)Cc1ccc2c(c1)[nH]c1ccccc12,inactive,
Cc1[nH][nH]c(=O)c1N=Nc1ccccc1,inactive,
O=C1c2cccc3c([N+](=O)[O-])ccc(c23)C(=O)N1CC1CCCO1 (stereo not given),inactive,
COc1ccc(OC)c(NC(=O)c2sc3nc(C)cc(C)c3c2N)c1,inactive,
CC1CCCN(c2ccc(C(=O)NCCc3ccccc3)cn2)C1 (stereo not given),2510 nM (active),
Cc1ccc(-c2csc(NC(=O)Cn3[nH]c(=O)c4ccccc4c3=O)n2)cc1,inactive,
O=C(O)C1CCCCC1C(=O)Nc1ccc(Cl)cc1 (stereo not given),inactive,
O=[N+]([O-])c1cc(Br)c(O)c(/C=N/Nc2nc3ccccc3s2)c1,inactive,
O=C1c2cccc(OCC(=O)N3N=C(c4cccs4)CC3c3ccc(F)cc3)c2CCN1Cc1ccccc1 (stereo not given),inactive,
CCOC(=O)c1c(C)[nH]c(C2=NNC(=NC(C)COC)SC2)c1C (stereo not given),1580 nM (active),
Cc1cc(C)c(S(=O)(=O)N2CCC(C(=O)OCc3c(C)noc3C)CC2)c(C)c1,inactive,
COc1ccc(C(=O)NC2CCN(C(=S)NCCc3ccccc3)CC2)cc1,inactive,
CCOc1ccc(NC(=O)Nc2cc(C)on2)cc1,1120 nM (active),

SMILES,Potency,"activation, negative = inhibition"
Cc1ccn2cc(C(=O)NC3CCN(Cc4ccccc4)CC3)nc2c1,inactive,
C/C(=N\NS(=O)(=O)c1ccc(Br)cc1)c1cccs1,inactive,
Cc1ccc(NC(=O)c2cc3ccccc3o2)cc1,3980 nM (active),
Cc1cccc(NC(=O)NC(=S)NC(=O)c2ccccc2)c1,inactive,
CCc1nc(SCC(=O)NNC(=O)c2ccc(C)cc2)c2ccccc2n1,inactive,
Cc1cccc(C)c1NC(=O)COC(=O)c1c(C)nn(-c2ccccc2)c1C,inactive,
CCC[C@H]1CCCC/C=C\CCCC(=O)OCCN1C(=O)OC(C)(C)C,inactive,
O=C(CCNS(=O)(=O)c1ccc(Br)cc1)NCC1CCCO1 (stereo not given),inactive,
O=S(=O)(NCCCCCCNS(=O)(=O)c1c(F)cccc1F)c1ccc2c(c1)OCCO2,inactive,
Cc1ccc(S(=O)(=O)N2CCCCC2)cc1NC(=O)c1cccnc1,inactive,
CCCN(C(=O)c1nc2nccc(C)n2n1)c1c(N)n(Cc2ccccc2)c(=O)[nH]c1=O,inactive,
C=CCNc1cnn(-c2ccc(C)cc2)c(=O)c1Cl,3550 nM (active),
CCCC(=O)N1CCN(c2nnc(-c3ccc(C)cc3)c3ccccc23)CC1,inactive,
COc1cccc(/C=C/c2ccc3ccccc3n2)c1OC(C)=O,447 nM (active),
O=C1Cc2cc(S(=O)(=O)Nc3cccc(F)c3)ccc2N1,inactive,
O=C(Nc1cc(C(F)(F)F)ccc1Cl)c1cc2nc3c(c(C(F)(F)F)n2n1)CCCC3,1780 nM (active),
CCOC(=O)c1ccc(-c2ccc(C(=O)Nc3cccnc3)o2)cc1,2240 nM (active),
O=C(c1c(F)cccc1F)N1CCN(S(=O)(=O)c2ccc3c(c2)OCCO3)CC1,inactive,
O=C(COC(=O)c1ccccn1)NNC(=O)c1ccc([N+](=O)[O-])cc1,inactive,
CC(=O)c1ccc(OCCCC(=O)Nc2ccc(C)c(S(=O)(=O)N3CCOCC3)c2)cc1,inactive,
O=C(NC1CCCC1)c1ccc(Br)s1,inactive,
O=C(CN1CCN(S(=O)(=O)c2cccc(Cl)c2)CC1)N1CCCCC1,inactive,

# Source: PubChem BioAssay AID485297 (National Center for Advancing Translational Sciences (NCATS), 2010)
